Measured values taken from PubChem BioAssay AID1688 (National Center for Advancing Translational Sciences (NCATS), 2009).
The whole screen tested about 220,000 compounds, of which about 2,400 (1.1%) were called active. Entries that show only a call come without a potency. About 7% were inconclusive and are not listed. The call rests on the fitted dose curve; in most records, active means well fitted inhibition curve with a large enough effect; inconclusive means small, poorly fitted or top-dose-only effect, or effect the other way; inactive means no such curve, though single readings can be large or run the other way. This excerpt belongs to a sample that is enriched for actives.

Assay: qHTS Multiplex Assay to Identify Dual Action Probes in a Cell Model of Huntington: Aggregate Formation (GFP); further: nearly all actives have a fitted effect of over 60% in size
Settings: PC12 HttQ103-GFP aggregates, Acumen cytometry, 40 h; series mostly up to 9.22 µM
Summary of the method: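 Compounds (qHTS titration) were added to PC12 cells expressing an ecdysone-driven HTT exon 1 Q103–GFP fusion after induction with 100 nM tebufenozide. Aggregate formation was measured as GFP objects in cell lysates.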
Potency means the concentration at half of the fitted maximal effect.

SMILES | Potency
COCCNC(=O)c1snc2ccc(Cl)cc12 | 10 µM (active)
Nc1ccc(C(=O)Nc2ccccc2N)cc1 | inactive
Fc1ccccc1/C=N/n1c(-c2cccnc2)n[nH]c1=S | inactive
COc1ccc(-c2csc(NC3OC(=O)c4ccccc43)n2)cc1 (stereo not drawn) | inactive
O=C(CSc1nc2ccccc2c(=O)n1CCCO)N1CCc2ccccc21 | inactive
O=C(N/N=C/c1cccc([N+](=O)[O-])c1)c1ccncc1 | inactive
CCCCNC(=O)OCCSCCS(=O)(=O)c1ccc(Cl)cc1 | inactive
Cc1cc(Cl)c(S(=O)(=O)NCC2CCCO2)cc1OCC(N)=O (stereo not drawn) | inactive
CN(C)/C=C/c1c(C#N)c(=O)ncn1Cc1ccccc1 | inactive
O=C(O)c1cccnc1Sc1ncnc2sc3c(c12)CCC3 | inactive
Cn1cc(S(=O)(=O)NC(c2ccccc2)c2ccccc2)c(=O)n(C)c1=O | inactive
Cc1cccc(CSc2nnc(Cn3c(=O)sc4ccccc43)n2C)c1 | inactive
Cc1nc2ccccc2c(-c2ccccc2)c1C(=O)c1ccccc1 | inactive
COc1ccccc1CNC(=O)CCn1c(=O)sc2ccccc21 | inactive
Cc1noc(C)c1C(=O)OCC(=O)/C=C1\N(C)c2ccccc2C1(C)C | inactive
CCCCCCc1cc2cc(-c3nnc(-c4ccccc4)o3)c(=O)oc2cc1O | 5.01 µM (active)
COc1cc(OC)c(OC)cc1/C=N/Nc1ncnc2c1[nH]c1ccc(C)cc12 | inactive
O=C(CCCCCNC(=O)c1ccccc1)N/N=C/c1ccccc1 | inactive
COC(=O)c1cccc(NS(C)(=O)=O)c1 | inactive
CCc1ccc(N(CC)c2ncnc3nc[nH]c23)cc1 | 10 µM (active)
O=C1CCCC(O)=C1N=Nc1ccc(S(=O)(=O)N2CCOCC2)cc1 | inactive
N#Cc1c(NC(=O)c2ccc(N3CCOCC3)c([N+](=O)[O-])c2)sc2c1CCCC2 | 5.62 µM (active)
COCCn1c(CN(Cc2ccccc2)Cc2ccccc2)nc2c1c(=O)n(C)c(=O)n2C | inactive

SMILES | Potency
NC(=O)c1sc2nc3c(c(-c4ccccc4)c2c1N)CCC3 | 7.08 µM (active)
CCNC(=S)N1CCN(C(=O)c2ccco2)CC1 | inactive
CCOC(=O)c1c(-c2ccc(C)cc2C)csc1NC(=O)CSc1nnnn1C | 11.2 µM (active)
O=C(C1=C(O)C(=O)N(CCOCCO)C1c1ccccn1)c1cccs1 (stereo not drawn) | inactive
CCN(CC)S(=O)(=O)c1ccc(N(C)Cc2ccc(C(F)(F)F)cc2)nc1 | 10 µM (active)
CCn1c2ccccc2c2cc(NC(=O)CNC)ccc21 | inactive
O=C(Nc1ccc(Br)cn1)C1CCN(S(=O)(=O)c2cccs2)CC1 | inactive
O=C(c1c(Cl)cccc1Cl)N1CCN(c2cccc3[nH]ccc23)CC1 | inactive
Cc1nc(CNS(=O)(=O)c2cc([N+](=O)[O-])ccc2C)cs1 | inactive
O=C(CC(=O)Nc1ccc(Cl)c(Cl)c1)N/N=C/c1ccc(O)cc1 | inactive
Cn1nnc(NC(=S)NC(=O)c2ccccc2)n1 | inactive
CCOC(=O)c1c(C)[nH]c2c1-c1ccccc1C(=O)C2=O | 5.01 µM (active)
Fc1ccc(-c2csc(-c3ccc(C4SCCS4)cc3)n2)cc1F | inactive
Cc1[nH]n(-c2cccc(Cl)c2)c(=O)c1/C=N/n1c(C)nc2ccccc2c1=O | inactive
COc1ccc(OCCC(=O)c2ccc(OC)cc2)cc1 | inactive
Cc1c(C)c(C)c2[nH]c(=S)[nH]c2c1C | inactive
O=C(c1ccc(=O)oc1)N1CCC(C(O)(c2ccccc2)c2ccccc2)CC1 | inactive
CCCc1nc2oc3c(=O)[nH]cnc3c2c2c1COC(C)(C)C2 | inactive
C/[N+]([O-])=C\c1ccc([N+](=O)[O-])o1 | inactive
Cc1cc(C)cc(NS(=O)(=O)c2ccc(F)cc2)c1 | inactive
Cc1nc2ccc(C(=O)O)cc2[nH]1 | inactive
COc1cccc(NC(=O)CN(C)S(=O)(=O)c2ccc(C)cc2)c1 | inactive
CCc1cc(CNC(=O)CC2C(=O)NCCN2Cc2ccccc2C(F)(F)F)on1 (stereo not drawn) | inactive

SMILES | Potency
COc1ccc(-c2cc(C(F)(F)F)nc(S(C)(=O)=O)n2)cc1OC | 10 µM (active)
COc1ccc(S(=O)(=O)N(CC(=O)N/N=C/c2ccccc2C(=O)O)c2ccccc2OC)cc1 | inactive
CCOC(=O)N1CCN(Cc2nc3c(c(=O)n(C)c(=O)n3C)n2Cc2ccccc2)CC1 | inactive
Cc1ccc(C(=O)NNc2ncnc3ccccc23)cc1 | inactive
CC(C)(C)n1cnnc1Sc1ccc([N+](=O)[O-])cn1 | inactive
CCN1/C(=C/c2ccc3ccc(C)cc3[n+]2CC)Sc2ccccc21 | 7.94 µM (active)
CCOC(=O)c1c(C)nn(-c2ncccc2NC(=O)CCC(=O)O)c1C | inactive
Cc1nn(Cc2ccc(Cl)c(Cl)c2)c(C)c1NC(=O)c1cc(C2CC2)on1 | 17.8 µM (active)
CN(CC(O)COc1ccc(S(=O)(=O)N2CCOCC2)cc1Cl)C1CCCCC1 (stereo not drawn) | inactive
CCC(=O)N1CCCc2ccccc21 | inactive
COc1cccc(/C=N/NC(=O)c2cccc([N+](=O)[O-])c2)c1OS(=O)(=O)c1ccc(C)cc1 | inactive
O=S(=O)(c1ccc(Cl)cc1)N1CCCN(c2ccc(C(F)(F)F)cn2)CC1 | inactive
CCOc1cccc(NC(=O)CC#N)c1 | 1.78 µM (active)
Cc1ccc(C)c2c1cc(C)c1nnc(SCC(=O)Nc3cccc(C(=O)O)c3)n12 | inactive
CC(CO)(CO)NC(=O)c1ccc(=O)[nH]n1 | inactive
CCOC(=O)N1CCN(C(=O)c2cc3c(-c4ccc(Cl)cc4)nn(C)c3s2)CC1 | inactive
CN(c1ccccc1)S(=O)(=O)c1cc(C(=O)OCC(=O)N2CCN(C(=O)c3ccco3)CC2)ccc1Cl | inactive
COc1cc2c(cc1OC)[C@@H](Cc1cc(OC)c(OC)c(OC)c1)[N+](C)(CCCOC(=O)CC/C=C/CCC(=O)OCCC[N+]1(C)CCc3cc(OC)c(OC)cc3[C@H]1Cc1cc(OC)c(OC)c(OC)c1)CC2 (stereo partly drawn) | inactive
Cc1c(C(=O)OC(C)C)sc(NC(=O)c2cccnc2)c1C#N | 11.2 µM (active)
CC(C)CN(CC(C)C)CC(O)CN(c1ccccc1)S(=O)(=O)c1ccccc1[N+](=O)[O-] (stereo not drawn) | inactive
CN(Cc1nc(-c2cnccn2)no1)Cc1n[nH]c2c1CCCCC2 | inactive
CC(=O)Nc1cccc(OCC(=O)/C=C2\N(C)c3ccccc3C2(C)C)c1 | 11.2 µM (active)
